Experiment [1] addresses Cell division control protein 42 homolog (Homo sapiens) (UniProt P60953). Nature of the experiment: activated mutant Cdc42 GTP-binding inhibitors, dose response, biochemical, multiplex bead flow cytometry, Bodipy-FL-GTP (AID 1333;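 active = fitted half-maximal concentration within the tested dose range, moderate curve steepness, a statistically real signal drop, and little compound fluorescence or tag-binding interference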). On the technique in general: In flow cytometry, cells or beads pass a laser one at a time.
The target of experiment [2] is GTPase HRas (Homo sapiens) (UniProt P01112). Nature of the experiment: inhibitors of GTP binding to wildtype Ras, dose response, biochemical, multiplex bead flow cytometry (AID 1335;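 active = fitted half-maximal concentration within 10 nM to 100 µM, steepness 0.5 to 2, significant signal drop, low assay interference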). The following applies: bead-based flow cytometry, Bodipy-GTP binding to GST-Ras; at 100 µM (top of the series) unless noted.
GTPase HRas (Homo sapiens), sequence (P01112 whole entry, looked up): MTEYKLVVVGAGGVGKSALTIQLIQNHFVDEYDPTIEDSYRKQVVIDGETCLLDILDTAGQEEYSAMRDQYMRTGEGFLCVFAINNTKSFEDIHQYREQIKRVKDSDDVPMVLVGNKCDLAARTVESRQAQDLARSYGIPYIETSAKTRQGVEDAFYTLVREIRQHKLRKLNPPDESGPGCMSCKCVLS
The test system of experiment [3] is Ras-related protein Rab-7a (dog), GTP binding. Nature of the experiment: Rab7 GTP binding inhibitors, potency, dose response, biochemical, wildtype, multiplex bead flow cytometry (AID 1336; call rule not given here).
Experiment [4] concerns the target Ras-related C3 botulinum toxin substrate 1 (Homo sapiens) (UniProt P63000). Nature of the experiment: wildtype Rac1 GTP binding inhibitors, dose response, biochemical, multiplex bead flow cytometry (AID 1340). The following applies: GST-Rac1 beads, Bodipy-FL-GTP binding; at 100 µM (top of the series) unless noted.
Experiment [5] addresses GTPase HRas (Homo sapiens) (UniProt P01112). Nature of the experiment: activated Ras mutant GTP binding inhibitors, dose response, biochemical, multiplex bead flow cytometry (AID 1341;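 active = dose-response curve with midpoint inside the tested range, moderate steepness, significant amplitude and little compound fluorescence or bead-attachment interference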;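 also: GST-tagged constitutively activated Ras mutant immobilized on beads and multiplexed with other GTPases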).
Experiment [6] deals with Cell division control protein 42 homolog (Homo sapiens) (UniProt P60953). Briefly: wildtype Cdc42 GTP-binding inhibitors, dose response, biochemical, multiplex bead flow cytometry, Bodipy-FL-GTP (AID 1334;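 active = fitted half-maximal concentration within the tested range, moderate curve steepness, significant signal drop, and little compound fluorescence or bead-linkage interference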). The following applies: bead-based flow cytometry, Bodipy-FL-GTP binding to GST-Cdc42; at 100 µM (top of the series) unless noted.
Cell division control protein 42 homolog (Homo sapiens), sequence (P60953 whole entry, looked up): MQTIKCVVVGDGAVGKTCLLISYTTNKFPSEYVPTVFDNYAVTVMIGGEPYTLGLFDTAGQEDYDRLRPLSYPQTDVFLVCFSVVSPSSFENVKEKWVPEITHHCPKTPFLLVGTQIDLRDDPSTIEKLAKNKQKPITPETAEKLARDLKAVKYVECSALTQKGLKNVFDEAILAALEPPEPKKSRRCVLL
The nature of experiment [7]: RPL19A-GFP modulators, yeast TOR pathway, confirmation, cell-based, S. cerevisiae, flow cytometry, cherry picks, mother/daughter gates (AID 2270;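 active = GFP response below 50% of the DMSO control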). The following applies: S. cerevisiae RPL19A-GFP strain, 3 h, at 10 µM, stronger effect = lower value, 100 = same GFP as DMSO wells.
Experiment [8] in a line: LAP4-GFP expression modulators in yeast, confirmation, cell-based, cherry picks, flow cytometry, mother/daughter gates (AID 2271;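 active = GFP response above 150% of the DMSO control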;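 also: ratio of sample to DMSO plate mean so 100% equals DMSO level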). The following applies: S. cerevisiae LAP4-GFP strain, 3 h, at 10 µM, stronger effect = higher value, 100 means same as DMSO control.
A short description of experiment [9]: modulators of MEP2-GFP levels in yeast, confirmation, S. cerevisiae, flow cytometry GFP, cherry picks (AID 2272;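 active = GFP response above 150% of the DMSO control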;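 also: ratio of well signal to plate DMSO mean so 100% equals DMSO level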). The following applies: S. cerevisiae MEP2-GFP strain, 3 h, at 10 µM, stronger effect = higher value.
A short description of experiment [10]: AGP1-GFP expression modulators, hit retest, confirmation, cell-based, flow cytometry, S. cerevisiae, cherry picks (AID 2273;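 active = GFP response above 150% of the DMSO level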;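 also: median GFP channel fluorescence over the whole cell population gate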). Conditions: S. cerevisiae AGP1-GFP strain, 3 h, at 10 µM.
A short description of experiment [11]: modulators of CIT2-GFP expression in yeast, confirmation, S. cerevisiae, GFP fusion, cherry picks, mother/daughter gates (AID 2274;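 active = GFP response above 150% of the DMSO level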). Conditions: S. cerevisiae CIT2-GFP strain, flow cytometry, 3 h, at 10 µM, stronger effect = higher value.
The mark [12] stands for this setting: measured here: daughter cell gate.
Setting [13] is: measured here: mother cell gate.

Where “and” joins values, the source holds several entries; their conditions need not be identical. Identical values can stand only once. For part of these data: Potency and affinity values are given separately. Calls of active or inactive are those of the source.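 The calls were made as follows, unless noted: active = dose curve with midpoint inside tested range, moderate steepness, plateau gap beyond fit error, low compound glow and bead-link interference; inactive = the rest.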

Regarding `CCOC(=O)Cn1nnnc1C(C(C)C)N(Cc1cccs1)Cc1cc2cc(C)ccc2[nH]c1=O` (centres undefined), the compound was called inactive in experiment [1], in [3] and in [5]. This compound also showed a GTP binding, percent of control in experiment [2] of 181%. The GTP binding signal, raw median fluorescence (lower = inhibition) (MCF (arbitrary fluorescence units)) in [4] stood at 181.
In the case of `CC(=O)Oc1ccc2c(c1)Oc1cc(OC(C)=O)ccc1C21OC(=O)c2ccccc21`, the GTP binding signal, raw median fluorescence (lower = inhibition) (MCF (arbitrary fluorescence units)) in experiment [4] was 720.
In the case of `COc1ccc(-c2cc(C#N)nc(N3CCNCC3)n2)cc1`, the GTP binding, percent of control in experiment [2] amounted to 153%. Moreover, the call in [3] and in [5] was inactive. Also, the GTP binding signal, raw median fluorescence (lower = inhibition) (MCF (arbitrary fluorescence units)) in [4] was found to be 182.
The compound `CC(=O)c1ccc(C#CC(=O)c2ccc([N+](=O)[O-])cc2)cc1` returned a GTP binding, percent of control in experiment [2] of 204%. For the same compound, the compound was classed as inactive in [3] and in experiment [5]. This compound also displayed a GTP binding signal, raw median fluorescence (lower = inhibition) (MCF (arbitrary fluorescence units)) in experiment [4] of 55.9.
With `Cc1cccc2cc(CN(Cc3cccs3)C(c3nnnn3C3CCCC3)C(C)C)c(=O)[nH]c12` (centres undefined), in experiment [2], the GTP binding, percent of control was found to be 60.6%. Moreover, the compound was called inactive in [3] and in [5]. Further, in experiment [4], the GTP binding signal, raw median fluorescence (lower = inhibition) (MCF (arbitrary fluorescence units)) is 207.
`COc1cc(OC)c(-c2c3cc(O)c(=O)cc-3oc3cc(O)c(O)cc23)cc1OC`: the GTP binding signal, raw median fluorescence (lower = inhibition) (MCF (arbitrary fluorescence units)) in experiment [4] amounted to 480.
The same measure, in the same setting: to `O=S(=O)(c1cccc(-c2nnc(SCc3ccc(Cl)cc3)o2)c1)N1CCCCC1` belongs 182.
For the compound `CCCc1nc2c(=O)n(C)c(=O)nc-2n(C)n1`, the GTP binding, percent of control in [2] amounted to 84.4%. Further, the result in experiment [3] and in experiment [5] was inactive.
Regarding `Cc1cc(C(=O)Cn2nc(C(=O)O)c3ccccc3c2=O)c(C)n1-c1ccc(OC(F)F)cc1`, the fluorescence, percent of control (lower = inhibition) in experiment [6] turned out to be 28.1%. Besides, the GTP binding, percent of control in experiment [2] turned out to be 75.5%. Further, the compound was called inactive in experiment [3] and in experiment [5].
In the case of `O=C(O)c1cc(Sc2ccc(Cl)cc2)nc2ccccc12`, in experiment [6], the fluorescence, percent of control (lower = inhibition) worked out at 55.8%. The same compound returned a GTP binding, percent of control in [2] of 81.1%. Moreover, the call in [3] and in [5] was inactive. Also, the GTP binding signal, raw median fluorescence (lower = inhibition) (MCF (arbitrary fluorescence units)) in experiment [4] came to 29.
The compound `COc1ccc(C2CC(c3ccccc3)=NN2c2ccc(S(N)(=O)=O)cc2)cc1` (centres undefined) showed a GTP binding, percent of control in experiment [2] of 84.1%. The outcome in [3] and in experiment [5] was inactive. In addition, the GTP binding signal, raw median fluorescence (lower = inhibition) (MCF (arbitrary fluorescence units)) in experiment [4] is 260 and 239.
Regarding `CCc1ccc(NS(=O)(=O)c2ccc3[nH]cc(C(=O)N4CCc5ccccc54)c(=O)c3c2)cc1`, the GTP binding, percent of control in experiment [2] was determined as 62.6%. For the same compound, the compound was called inactive in [3] and in [5]. In addition, the GTP binding signal, raw median fluorescence (lower = inhibition) (MCF (arbitrary fluorescence units)) in experiment [4] amounted to 167.
In turn, `Cc1cn2c(nc(=O)c3cccnc32)s1` returned a GTP binding signal, raw median fluorescence (lower = inhibition) (MCF (arbitrary fluorescence units)) in experiment [4] of 126.
Compound `CC1CCN(c2ncccc2C(=O)O)CC1` returned a GTP binding signal, raw median fluorescence (lower = inhibition) (MCF (arbitrary fluorescence units)) in experiment [4] of 407.
The same measure, in the same setting: to `CCOc1ccccc1-c1c2cc(O)c(=O)cc-2oc2cc(O)c(O)cc12` belongs 184.
Regarding `Cc1ccc(NC(=O)C2=C(c3ccccc3)S(=O)(=O)CCS2(=O)=O)cc1`, the fluorescence, percent of control (lower = inhibition) in experiment [6] is 22.2%. The compound further came in with a GTP binding, percent of control in experiment [2] of 79.3%. Moreover, the compound was called inactive in experiment [3] and in [5]. This compound displayed a GTP binding signal, raw median fluorescence (lower = inhibition) (MCF (arbitrary fluorescence units)) in experiment [4] of 222.
In experiment [2], `Cc1cc(C)c(C)c(C(=O)c2ccccc2C(=O)O)c1C` gave a GTP binding, percent of control of 122%. The outcome in [3] and in [5] was inactive.
On to `Cc1ccc(SC(CC(=O)c2ccc(C(C)(C)C)cc2)C(=O)O)cc1` (centres undefined), for which the fluorescence, percent of control (lower = inhibition) in experiment [6] was found to be 26.6%. Also, the GTP binding, percent of control in [2] is 72.6%. For the same compound, the compound was classed as inactive in [3] and in experiment [5]. Also, in [4], the GTP binding signal, raw median fluorescence (lower = inhibition) (MCF (arbitrary fluorescence units)) was 240. Also, the GFP response vs DMSO was 95.8% (inactive) in experiment [7], 94% in experiment [7] (setting [12]), 97.3% in [7] (setting [13]) and 94.4% (inactive) in experiment [9]. The figures for the GFP response relative to DMSO in experiment [8], in experiment [8] (measured here: daughter cell gate response) and in [8] (measured here: mother cell gate response) were 106% (inactive), 103% and 111%, respectively. Further, the GFP response, % of DMSO in experiment [10] was 99.3% (inactive); in [11] it was 92.2% (inactive); in [11] (setting [12]), 90.5%; in experiment [11] (setting [13]), 91.8%.
In the case of `NS(=O)(=O)c1ccc(N2N=C(c3ccccc3)CC2c2cccc(F)c2)cc1` (centres undefined), the GTP binding, percent of control in [2] was 50% and 86.8%. The call in experiment [3] and in experiment [5] was inactive. The GTP binding signal, raw median fluorescence (lower = inhibition) (MCF (arbitrary fluorescence units)) in experiment [4] is 0 and 100.
`O=C(O)c1ccccc1Sc1ncnc2sc3c(c12)CCC3` came in with a GTP binding, percent of control in experiment [2] of 118%. Besides, the outcome in experiment [5] was inactive.
`Cc1ccccc1N(CC(=O)N/N=C/c1ccccc1Cl)C(=O)c1ccccc1` registered a GTP binding signal, raw median fluorescence (lower = inhibition) (MCF (arbitrary fluorescence units)) in experiment [4] of 212.
In experiment [6], `COc1cccc(NC(=O)COC(=O)/C=C/c2ccc(Cl)cc2Cl)c1` registered a fluorescence, percent of control (lower = inhibition) of 48.4%. This compound also registered a GTP binding, percent of control in [2] of 62%. Besides, the call in experiment [3] and in experiment [5] was inactive. The compound further gave a GTP binding signal, raw median fluorescence (lower = inhibition) (MCF (arbitrary fluorescence units)) in experiment [4] of 180.
Consider `O=C(Nc1nnc(-c2ccc3c(c2)OCCO3)o1)c1ccc(Cc2ccccc2)cc1`, for which the GTP binding, percent of control in experiment [2] was found to be 83.9%. Besides, the call in [3] and in experiment [5] was inactive. The compound further returned a GTP binding signal, raw median fluorescence (lower = inhibition) (MCF (arbitrary fluorescence units)) in experiment [4] of 144.
As to `Cc1ccc(C(=O)COC(=O)c2ccc3c(c2)C(=O)N(c2cccc4ncccc24)C3=O)cc1`, the GTP binding signal, raw median fluorescence (lower = inhibition) (MCF (arbitrary fluorescence units)) in experiment [4] is 151.
